# Test results reported in PubChem BioAssay (NCI).
# About 83,000 compounds went through this panel and 20% of them were active in at least one assay; those are over-represented in the sample as a whole.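 Plates (96-well) were seeded with cells, treated with compound at one concentration, and incubated for 48 hours before percent growth was determined.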 A number with no mark means an inactive call. Activity calls are given as the source filed them. The calls were made as follows: active = growth percent below 10; inactive = the rest.
# How the values were obtained:
# Assay in all cases: NCI-60 one-dose screen, 48 h (100 = growth as untreated, 0 = no growth, -100 = all killed)
# HCT-15 colon = details: 10 µM unless noted
# HT29 colon = details: 10 µM unless noted
# SNB-75 CNS = details: 10 µM unless noted
# SNB-19 CNS = details: 10 µM unless noted
# U251 CNS = details: 10 µM unless noted
# PC-3 prostate = details: 10 µM unless noted
# SK-MEL-5 melanoma = details: 10 µM unless noted
# UACC-62 melanoma = details: 10 µM unless noted
# LOX IMVI melanoma = details: 10 µM unless noted
# SK-MEL-28 melanoma = details: 10 µM unless noted
# SK-MEL-2 melanoma = details: 10 µM
# EKVX NSCLC = details: 10 µM unless noted
# SN12C renal = details: 10 µM unless noted
# UO-31 renal = details: 10 µM unless noted
# TK-10 renal = details: 10 µM unless noted
# ACHN renal = details: 10 µM unless noted
# A498 renal = details: 10 µM unless noted
# CCRF-CEM leukemia = details: 10 µM unless noted
# MOLT-4 leukemia = details: 10 µM unless noted
# CAKI-1 renal = details: 10 µM unless noted
Structure (SMILES),growth (HCT-15 colon),growth (HT29 colon),growth (SNB-75 CNS),growth (SNB-19 CNS),growth (U251 CNS),growth (PC-3 prostate),growth (SK-MEL-5 melanoma),growth (UACC-62 melanoma),growth (LOX IMVI melanoma),growth (SK-MEL-28 melanoma),growth (SK-MEL-2 melanoma),growth (EKVX NSCLC),growth (SN12C renal),growth (UO-31 renal),growth (TK-10 renal),growth (ACHN renal),growth (A498 renal),growth (CCRF-CEM leukemia),growth (MOLT-4 leukemia),growth (CAKI-1 renal)
CC[n+]1c(/C=C/C=C2\N(C)c3ccccc3C2(C)C)sc2ccccc21,6.66% (active),6.94% (active),28.8%,31.9%,10.8%,17.4%,-89.7% (active),12.4%,2.76% (active),37.1%,-16.2% (active),10.9%,5.6% (active),12.6%,21.5%,7.97% (active),12.3%,3.17% (active),-19.1% (active),–
O=C(c1ccccc1)C(c1ccccc1)N1CCOCC1 (stereo not drawn),104%,99.1%,100%,100%,95.1%,92.7%,102%,105%,98.2%,105%,91.1%,99%,101%,86.9%,90%,106%,111%,91.2%,94.3%,–
CC(C)=CCc1cc2c(cc1O)C1=C(C(=O)C3=C(NCCS3(=O)=O)C1=O)C(C=C(C)C)O2 (stereo not drawn),39.8%,47.9%,71.4%,31.7%,1.89% (active),16.4%,5.34% (active),28.2%,4.56% (active),24.3%,19.3%,48.6%,-43.3% (active),41.6%,122%,62.4%,94.9%,0.962% (active),-22.3% (active),–
C=C1C(=O)O[C@H]2[C@H]1CC/C(Cn1cc(-c3cc(C)c(C)cc3C)nn1)=C\CC[C@@]1(C)O[C@@H]21,-82.6% (active),-67.9% (active),29%,41.8%,12.8%,-69.7% (active),7.44% (active),-82% (active),-95% (active),-76.3% (active),-12.9% (active),-79.9% (active),-34.6% (active),-98.3% (active),-98.9% (active),-86.7% (active),–,-13.8% (active),-19.2% (active),-93.7% (active)
CCc1ccc(/C=C/c2ccc(O)c3ncccc23)[n+](C)c1,85%,50.9%,48.1%,41.1%,25.9%,61.3%,26.3%,35.7%,55.6%,60.7%,78.4%,47%,31.4%,27.1%,85.5%,89.3%,29.6%,22.8%,7.81% (active),–
COc1ccc(OC)c(NC2=C(SCCc3ccccc3)C(=O)c3ccccc3C2=O)c1,64.2%,106%,78%,82.2%,77%,64.7%,80.9%,62.1%,66.4%,108%,73.2%,77.3%,91.2%,61.6%,110%,77.2%,–,–,80.4%,63.7%
Cc1sc2c(c1C)c(=O)nc1c(-c3nc4ccccc4s3)n[nH]n12,100%,101%,95.3%,101%,98%,78.7%,96.7%,88.4%,93.3%,101%,95.2%,81.9%,96.7%,73.7%,140%,101%,101%,89.2%,94.5%,–
OCCNC(=S)Nc1ccc(-c2nc(N3C[C@H]4CC[C@@H](C3)O4)c3cccn3n2)cc1,13%,20.1%,-30.4% (active),0.975% (active),7.99% (active),9.91% (active),-34.8% (active),-36.5% (active),1.79% (active),-5.35% (active),-21.5% (active),1.72% (active),2.32% (active),-13.8% (active),-28.2% (active),6.16% (active),–,–,16.7%,6.32% (active)
COc1cc(-c2nc(C(=O)Nc3ccc(C)cc3)nn2-c2ccc(F)c(F)c2)cc(OC)c1OC,94.7%,75.5%,84.9%,104%,100%,96.7%,95.8%,105%,99%,108%,89.5%,99.9%,97.5%,72.9%,98.8%,105%,112%,102%,94.9%,–
COC(=O)c1[nH]cnc1/N=N/N(C)CCO,109%,108%,79%,103%,104%,109%,102%,101%,101%,117%,108%,97.9%,102%,84.9%,129%,103%,121%,102%,85.8%,–
COC(=O)CC[C@@H](C)[C@H]1CC[C@H]2C3CC[C@@H]4C[C@@H]5CC[C@]4(C)[C@@]3(O5)[C@H](Br)[C@@H](Br)[C@]12C (stereo partly drawn),97.3%,81.6%,84.3%,106%,88.6%,77.9%,99.3%,86.3%,97.1%,105%,93%,84.8%,98.1%,93.7%,97.7%,96.8%,–,95.6%,76%,80.3%
NC1=Nc2ccccc2N(O)N1,105%,90.6%,78.5%,108%,98.6%,95.1%,105%,102%,96.8%,100%,89.2%,95.4%,99.1%,88.4%,94.7%,100%,–,105%,99.4%,91.8%
Nc1c2c(c(O)c3c1=C(CO)C=N3)=NCCS2,-87.1% (active),-20.9% (active),-79.2% (active),-93.7% (active),-91.5% (active),-51.8% (active),-99.1% (active),-79.9% (active),-89.5% (active),-79% (active),-54.6% (active),-63.8% (active),-63.4% (active),-86.3% (active),-79.4% (active),0.734% (active),-88.2% (active),6.13% (active),-24.7% (active),–
COc1ccc2c(CCCc3ccc(Cl)cc3Cl)c3[n+](cc2c1OC)CCc1cc2c(cc1-3)OCO2,24.4%,-15.6% (active),15.2%,16.7%,3.76% (active),-14.2% (active),-99.6% (active),-68.2% (active),-80.3% (active),-35.6% (active),-22.8% (active),23.1%,-24.9% (active),25.4%,0.636% (active),21.9%,–,5.42% (active),-9.91% (active),71.9%
Cc1cc2c3c(cccc3c1)C(=O)c1ccccc1-2,93.5%,94.9%,111%,97.8%,98.8%,93.6%,95.2%,85.1%,86.8%,105%,105%,78.1%,97%,60.5%,106%,97.6%,93.2%,118%,87.2%,–
